Test [1] is described as follows: CPHEA_Stoker_NIS_Cytotoxicity: Cytotoxicity Assessment for CPHEA's Radioactive Iodide Uptake (RAIU) Assay for Sodium/Iodide Symporter (NIS) Inhibition, Stoker and Laws Labs (AID 2283897).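 On AC50: active means loss of ATP signal versus DMSO meaning cytotoxicity.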 The gist of the method: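 ATP luminescence (Cell Titer Glo) measured viability, with loss of signal normalized to DMSO controls. Cells: hNIS-HEK293T-EPA, seeded 40 hours prior. Dosing: 0.001–100uM, 2 hours, room temperature, uptake buffer pH 7.4.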

Test [2] in a line: CEETOX_H295R_11DCORT_noMTC: CeeTox H295R High-throughput Steroidogenesis Assay for 11-Deoxycortisol (11DCORT), maximum tolerated concentration (MTC) filtered results only (AID 2283911; active means hit-call score of the fitted dose curve at least 0.9, where 1 is the maximum; inactive means score below 0.9). Conditions: actives raise or lower the signal. The gist of the method:
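Values carry no filtering for maximum tolerated concentration: medium from forskolin-primed (10 uM, 48 h) H295R cells after 48 h chemical exposure (0.1% DMSO) was MTBE-extracted, and 11-deoxycortisol quantified by reverse-phase HPLC-MS/MS. Fitting was bidirectional against DMSO.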

Test [3] in a line: CEETOX_H295R_OHPREG_noMTC: CeeTox H295R High-throughput Steroidogenesis Assay for OH-Pregnenolone (OHPREG), maximum tolerated concentration (MTC) filtered results only (AID 2283912; active means hit-call score of the fitted dose curve at least 0.9, where 1 is the maximum; inactive means score below 0.9). The settings on record: actives raise or lower the signal. Put shortly: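 H295R cells prestimulated 48 h with 10 uM forskolin, then exposed 48 h to compound (0.1% DMSO). 17alpha-hydroxypregnenolone in medium measured by MTBE extraction and HPLC-MS/MS; bidirectional fit vs DMSO, concentrations not MTT/MTC-filtered.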

A short description of test [4]: CEETOX_H295R_OHPROG_noMTC: CeeTox H295R High-throughput Steroidogenesis Assay for OH-Progesterone (OHPROG), maximum tolerated concentration (MTC) filtered results only (AID 2283914; active means hit-call score of the fitted dose curve at least 0.9, where 1 is the maximum; inactive means score below 0.9). Conditions: actives raise or lower the signal. The gist of the method: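 H295R cells prestimulated 48 h with 10 uM forskolin, then exposed 48 h to chemical (0.1% DMSO final). 17alpha-hydroxyprogesterone in medium quantified by HPLC-MS/MS after MTBE extraction; bidirectional fitting versus DMSO, concentrations not MTC-filtered.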

Test [5] in a line: CEETOX_H295R_ANDR_noMTC: CeeTox H295R High-throughput Steroidogenesis Assay for Androstenedione (ANDR), maximum tolerated concentration (MTC) filtered results only (AID 2283915; active means hit-call score of the fitted dose curve at least 0.9, where 1 is the maximum; inactive means score below 0.9). The settings on record: actives raise or lower the signal. The gist of the method:
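H295R cells, passage 10 or below, prestimulated 48 h with 10 uM forskolin, then exposed 48 h to chemical in 0.1% DMSO. Medium androstenedione extracted with MTBE, quantified by HPLC-MS/MS; concentrations not MTC-filtered; bidirectional fit versus DMSO.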

Test [6] can be described thus: CEETOX_H295R_CORTISOL_noMTC: CeeTox H295R High-throughput Steroidogenesis Assay for Cortisol, maximum tolerated concentration (MTC) filtered results only (AID 2283916; active means hit-call score of the fitted dose curve at least 0.9, where 1 is the maximum; inactive means score below 0.9). Conditions: actives raise or lower the signal. The gist of the method:
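H295R human adrenal cells prestimulated 48 h with 10 uM forskolin, then exposed 48 h to chemical in 0.1% DMSO; cortisol in medium quantified by HPLC-MS/MS; bidirectional fit vs DMSO baseline, concentrations not MTT-filtered for MTC.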

The nature of test [7]: CEETOX_H295R_CORTIC_noMTC: CeeTox H295R High-throughput Steroidogenesis Assay for Corticosterone (CORTIC), maximum tolerated concentration (MTC) filtered results only (AID 2283917; active means hit-call score of the fitted dose curve at least 0.9, where 1 is the maximum; inactive means score below 0.9). The settings on record: actives raise or lower the signal. The gist of the method: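 H295R adrenal cells pre-stimulated 48 h with 10 uM forskolin, then exposed 48 h to chemical in 0.1% DMSO; corticosterone in medium quantified by HPLC-MS/MS, fitted bidirectionally versus DMSO without MTT-based concentration filtering.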

Test [8] is described as follows: CEETOX_H295R_DOC_noMTC: CeeTox H295R High-throughput Steroidogenesis Assay for DOC, maximum tolerated concentration (MTC) filtered results only (AID 2283918; active means hit-call score of the fitted dose curve at least 0.9, where 1 is the maximum; inactive means score below 0.9). Conditions: actives raise or lower the signal. Put shortly:
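H295R cells prestimulated 48 h with 10 uM forskolin, then exposed 48 h to chemical in 0.1% DMSO. 11-Deoxycorticosterone in medium measured by MTBE extraction and HPLC-MS/MS; bidirectional fit vs DMSO, no MTC filter.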

Test [9] in a line: CEETOX_H295R_PROG_noMTC: CeeTox H295R High-throughput Steroidogenesis Assay for Progesterone (PROG), maximum tolerated concentration (MTC) filtered results only (AID 2283920; active means hit-call score of the fitted dose curve at least 0.9, where 1 is the maximum; inactive means score below 0.9). The settings on record: actives raise or lower the signal. The gist of the method: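 H295R cells, prestimulated 48 h with 10 uM forskolin, exposed 48 h to chemical in 0.1% DMSO. Medium progesterone quantified by MTBE extraction and HPLC-MS/MS; bidirectional fit versus DMSO, concentrations not MTT-filtered.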

Test [10] can be described thus: CEETOX_H295R_TESTO_noMTC: CeeTox H295R High-throughput Steroidogenesis Assay for Testosterone (TESTO), maximum tolerated concentration (MTC) filtered results only (AID 2283924; active means hit-call score of the fitted dose curve at least 0.9, where 1 is the maximum; inactive means score below 0.9). The settings on record: actives raise or lower the signal. Put shortly: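 H295R cells prestimulated 48 h with 10 uM forskolin, then exposed 48 h to chemicals in 0.1% DMSO final. Testosterone in medium quantified by MTBE extraction and HPLC-MS/MS; bidirectional fit versus DMSO, concentrations […] filtered by MTT-based maximum tolerated concentration.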

Test [11] deals with PGR (gene 5241) (UniProt P06401). In words: TOX21_PR_BLA_Followup_Agonist_ratio: Tox21 HEK293 Progesterone Receptor (PR) Agonism Beta-lactamase Follow-Up Assay, Ratio (AID 2283933). Put shortly: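 PR-UAS-bla HEK293T cells (GAL4-UAS beta-lactamase reporter) in medium with 2% charcoal-stripped FBS received compounds after 6 hr at 37C, then incubated 16 hr. LiveBLAzer FRET substrate added, 2 hr room temperature; cleaved/uncleaved (ch2/ch1) ratio fitted upward versus DMSO.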

Test [12] shares this target. In words: TOX21_PR_BLA_Followup_Antagonist_ratio: Tox21 HEK293 Progesterone Receptor (PR) Antagonism Beta-lactamase Follow-Up Assay, Ratio (AID 2283934). The gist of the method: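 PR-UAS-bla HEK293T cells in medium with 2% charcoal-stripped FBS were treated with compounds plus 1 nM (final) promegestone (R5020) for 16 hr at 37C. LiveBLAzer B/G FRET substrate was then added for 2 h at room temperature; signal is cleaved/uncleaved substrate ratio versus DMSO.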

Test [13] can be described thus: TOX21_PR_BLA_Followup_Agonist_viability: Viability Assessment in the Tox21 HEK293 Progesterone Receptor (PR) Agonism Beta-lactamase Follow-Up Assay (AID 2283935).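 Further: signal loss means lower viability so actives are cytotoxic.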 The gist of the method:
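PR-UAS-bla HEK293T cells in 2% charcoal-stripped FBS medium, compound added after 6 hr plating, 16 hr at 37C/5% CO2. After bla FRET read, CellTiter-Glo added; luminescence read after 30 min at room temperature; signal loss marks cytotoxicity.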

The nature of test [14]: TOX21_PR_BLA_Followup_Antagonist_viability: Viability Assessment in the Tox21 HEK293 Progesterone Receptor (PR) Antagonism Beta-lactamase Follow-Up Assay (AID 2283936).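 Further: hits lower the luminescence signal meaning cytotoxicity.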 The gist of the method: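 PR-UAS-bla HEK293T cells (3,000/well, 2% charcoal-stripped FBS) given compound plus R5020 agonist, 16 h at 37C. CellTiter-Glo added after bla read, 30 min at room temperature; luminescence loss indicates cytotoxicity.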

Test [15] concerns the target PGR (gene 5241) (UniProt P06401). Nature of the test: TOX21_PR_LUC_Followup_Agonist: Tox21 HEK293 Progesterone Receptor (PR) Agonism Luciferase Follow-Up Assay (AID 2283937; active means hit-call score of the fitted dose curve at least 0.9, where 1 is the maximum; inactive means score below 0.9). The gist of the method: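 HEK293-PR-A-luc cells, pre-cultured 5 days in medium with 10% charcoal-stripped FBS, were seeded at 3,000 cells/well, rested 5 h at 37C, then exposed to compounds 16 h at 37C; luciferase read by ONE-Glo luminescence after 30 min.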

Test [16] has the same target. Nature of the test: TOX21_PR_LUC_Followup_Antagonist: Tox21 HEK293 Progesterone Receptor (PR) Antagonism Luciferase Follow-Up Assay (AID 2283938).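 Further: curve fitted upward as signal gain over DMSO baseline despite antagonist label.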 Put shortly: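 Luminescence from ONE-Glo was measured 30 min after reagent addition, following 16 h exposure of HEK293-PR-A-luc cells (3,000/well, plated 5 h earlier) to DMSO-dissolved compounds at 37C; DMSO served as baseline.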

Test [17] in a line: TOX21_PR_LUC_Followup_Antagonist_viability: Viability Assessment in the Tox21 HEK293 Progesterone Receptor (PR) Antagonism Luciferase Follow-Up Assay (AID 2283940). Put shortly: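 HEK293-PR-A-luc cells, precultured 5 days in assay medium with 10% charcoal-stripped FBS, were seeded at 3,000 cells/well, treated with compounds in DMSO for 16 h at 37C, and viability was read as cellular ATP by CellTiter-Glo luminescence.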

A short description of test [18]: TOX21_PR_LUC_Followup_Agonist_viability: Viability Assessment in the Tox21 HEK293 Progesterone Receptor (PR) Agonism Luciferase Follow-Up Assay (AID 2283941).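 Further: loss of signal means cytotoxicity so actives lower viability.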 Put shortly: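 HEK293-PR-A-luc cells, pre-cultured 5 days in 10% charcoal-stripped FBS, were seeded at 3,000 cells/well, rested 5 h at 37C, then given compound in DMSO for 16 h at 37C. Cellular ATP was read by CellTiter-Glo luminescence; signal loss indicates cytotoxicity.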

SMILES strings stand for the structures. Inconclusive results are not listed. The source made the active and inactive calls. How the source made its calls, unless noted: active means hit-call score of the fitted dose curve at least 0.9, where 1 is the maximum; inconclusive means response in the unintended direction; inactive means score below 0.9.

The AC50 is the concentration at which the activity in the assay is half-maximal.

Sequence of PGR (gene 5241) (P06401 whole entry, looked up, the tested form may be a part): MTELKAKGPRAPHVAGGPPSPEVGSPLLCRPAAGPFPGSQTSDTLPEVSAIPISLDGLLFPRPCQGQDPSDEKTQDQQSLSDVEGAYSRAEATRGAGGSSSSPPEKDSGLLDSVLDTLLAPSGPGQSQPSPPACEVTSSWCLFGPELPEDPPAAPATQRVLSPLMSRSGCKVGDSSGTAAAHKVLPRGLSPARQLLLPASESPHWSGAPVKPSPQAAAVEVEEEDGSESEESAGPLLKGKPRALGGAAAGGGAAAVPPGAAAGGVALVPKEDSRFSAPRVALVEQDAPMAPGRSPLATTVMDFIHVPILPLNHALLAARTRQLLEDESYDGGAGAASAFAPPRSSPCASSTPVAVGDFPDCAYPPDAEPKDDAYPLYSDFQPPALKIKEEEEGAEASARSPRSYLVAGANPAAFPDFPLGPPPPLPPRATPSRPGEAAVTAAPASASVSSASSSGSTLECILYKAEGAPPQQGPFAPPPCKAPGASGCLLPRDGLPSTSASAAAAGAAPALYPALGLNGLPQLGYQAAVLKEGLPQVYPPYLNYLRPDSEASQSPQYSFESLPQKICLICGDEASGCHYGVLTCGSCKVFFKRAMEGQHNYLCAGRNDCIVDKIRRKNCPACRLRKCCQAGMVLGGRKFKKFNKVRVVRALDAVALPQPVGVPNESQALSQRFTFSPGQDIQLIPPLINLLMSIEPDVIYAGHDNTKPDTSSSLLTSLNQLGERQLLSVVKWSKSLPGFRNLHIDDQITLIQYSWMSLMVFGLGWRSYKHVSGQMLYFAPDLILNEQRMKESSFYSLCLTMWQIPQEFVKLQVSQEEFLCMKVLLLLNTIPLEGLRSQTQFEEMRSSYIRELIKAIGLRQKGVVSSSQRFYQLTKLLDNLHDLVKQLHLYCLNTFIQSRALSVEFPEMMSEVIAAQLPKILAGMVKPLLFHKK

As to `CN(C)c1ccc2nc3ccc(=[N+](C)C)cc-3sc2c1`, the AC50 in test [1] was 50 µM (active).

As to `Cc1ccc([N+](=O)[O-])cc1N`, the outcome in [1] was inactive.

For the compound `CCCCCCCCCC[N+](C)(CCCCCCCCCC)CCC[Si](OC)(OC)OC`, the outcome in [1] was inactive.

Take `COc1ccc(C(=O)/C(Br)=C\C(=O)O)cc1`: the AC50 in test [2] is 65.2 µM (active); in [3], 14.2 µM (active); in test [4], 58.3 µM (active); in test [5] it was 39.2 µM (active); in [6], 50 µM (active); in test [7], 57.8 µM (active). Besides, the figures for the AC50 in test [8], in test [9] and in [10] were 13.6 µM (active), 8.09 µM (active) and 83.6 µM (active), respectively.

With `CO[Si](C)(C)OC`, the outcome in [1] was inactive.

In the case of `O=C(OCCc1ccccc1)c1ccccc1`, the outcome in [1] was inactive.

Turning to `C=C1C[C@H]2[C@@H]3C=C(C)C4=CC(=O)CC[C@]4(C)[C@H]3CC[C@]2(C)[C@@]1(OC(C)=O)C(C)=O`, the result in test [1] was inactive.

Consider `CCCCCCCOC(=O)c1ccc(O)cc1`, for which, in test [1], the result was inactive.

For the compound `c1ccc2c(c1)[nH]c1ccccc12`, the result (with PGR (gene 5241) [11]; with PGR (gene 5241) [12]; in test [13]; in test [14]; in the test with PGR (gene 5241) [15]; with PGR (gene 5241) [16]) was inactive. Besides, the compound was called inactive in test [17] and in test [18].

Take `Nc1ccc(C(=O)OCCCOC(=O)c2ccc(N)cc2)cc1`: the outcome (with PGR (gene 5241) [12]; in test [13]; in test [14]; with PGR (gene 5241) [16]; in test [18]) was inactive.

On to `O=C(OCc1ccccc1)c1ccc(O)cc1`, for which, in test [1], the outcome was inactive.

As to `c1ccc(Nc2cccc3ccccc23)cc1`, the result in test [1] was inactive.

In the case of `COc1ccc(C(=O)c2ccccc2)c(O)c1`, the result in test [1] was inactive.

As for `O=C(Nc1ccccc1)c1cc(Cl)ccc1O`, the result in [1] was inactive.

With `CCCCCCCCCCCCCCCCCCOS(=O)(=O)O`, the outcome in [1] was inactive.

Consider `O=C(Oc1ccccc1)c1ccccc1O`, for which the result in test [1] was inactive.

Consider `COc1ccc(-c2coc3cc(O)cc(O)c3c2=O)cc1`, for which the outcome in test [1], in [13], in [14] and in [17] was inactive. Further, the AC50 is 29.5 µM (active) in the test with PGR (gene 5241) [12] and 81.7 µM (active) with PGR (gene 5241) [16].

These data come from PubChem BioAssay (EPA / NIEHS).
